Measurements: paper PMC11062922 (Nature Chemical Biology, 2023)
Read-outs that look alike come from different tables or passages of the source.

Experiments:
AAK1 = tested on: AAK1; parameters: species or system human, MV4-11 + K-562 + COLO205 + SK-N-BE2 + OVCAR-8; conditions: read-out: apparent Kd, compound concentrations: 100 nM and 1000 nM (sheet 'Samples'), n = 1
BMP2K = tested on: BMP2K; parameters: species or system human, MV4-11 + K-562 + COLO205 + SK-N-BE2 + OVCAR-8; conditions: read-out: apparent Kd, compound concentrations: 100 nM and 1000 nM (sheet 'Samples'), n = 1
CLK1 = tested on: CLK1; parameters: species or system human, MV4-11 + K-562 + COLO205 + SK-N-BE2 + OVCAR-8; conditions: read-out: apparent Kd; compound concentrations: 100 nM and 1000 nM (sheet 'Samples'), CATDS: 4.6708282192626498E-3; n = 1
CLK4 = tested on: CLK4; parameters: species or system human, MV4-11 + K-562 + COLO205 + SK-N-BE2 + OVCAR-8; conditions: read-out: apparent Kd; compound concentrations: 100 nM and 1000 nM (sheet 'Samples'), CATDS: 3.9570541670233801E-3; n = 1
CSNK2A1;CSNK2A3 = tested on: CSNK2A1;CSNK2A3; parameters: species or system human, MV4-11 + K-562 + COLO205 + SK-N-BE2 + OVCAR-8; conditions: read-out: apparent Kd, compound concentrations: 100 nM and 1000 nM (sheet 'Samples'), n = 1
FLT4 = tested on: FLT4; parameters: species or system human, MV4-11 + K-562 + COLO205 + SK-N-BE2 + OVCAR-8; conditions: read-out: apparent Kd, compound concentrations: 100 nM and 1000 nM (sheet 'Samples'), n = 1
GAK = tested on: GAK; parameters: species or system human, MV4-11 + K-562 + COLO205 + SK-N-BE2 + OVCAR-8; conditions: read-out: apparent Kd, compound concentrations: 100 nM and 1000 nM (sheet 'Samples'), n = 1
GSK3A = tested on: GSK3A; parameters: species or system human, MV4-11 + K-562 + COLO205 + SK-N-BE2 + OVCAR-8; conditions: read-out: apparent Kd, compound concentrations: 100 nM and 1000 nM (sheet 'Samples'), n = 1
GSK3B = tested on: GSK3B; parameters: species or system human, MV4-11 + K-562 + COLO205 + SK-N-BE2 + OVCAR-8; conditions: read-out: apparent Kd, compound concentrations: 100 nM and 1000 nM (sheet 'Samples'), n = 1
MELK = tested on: MELK; parameters: species or system human, MV4-11 + K-562 + COLO205 + SK-N-BE2 + OVCAR-8; conditions: read-out: apparent Kd, compound concentrations: 100 nM and 1000 nM (sheet 'Samples'), n = 1
NUAK1 = tested on: NUAK1; parameters: species or system human, MV4-11 + K-562 + COLO205 + SK-N-BE2 + OVCAR-8; conditions: read-out: apparent Kd, compound concentrations: 100 nM and 1000 nM (sheet 'Samples'), n = 1
PAK4 = tested on: PAK4; parameters: species or system human, MV4-11 + K-562 + COLO205 + SK-N-BE2 + OVCAR-8; conditions: read-out: apparent Kd, compound concentrations: 100 nM and 1000 nM (sheet 'Samples'), n = 1
PKN1 = tested on: PKN1; parameters: species or system human, MV4-11 + K-562 + COLO205 + SK-N-BE2 + OVCAR-8; conditions: read-out: apparent Kd, compound concentrations: 100 nM and 1000 nM (sheet 'Samples'), n = 1
PRKAG1 = tested on: PRKAG1; parameters: species or system human, MV4-11 + K-562 + COLO205 + SK-N-BE2 + OVCAR-8; conditions: read-out: apparent Kd, compound concentrations: 100 nM and 1000 nM (sheet 'Samples'), n = 1
RET = tested on: RET; parameters: species or system human, MV4-11 + K-562 + COLO205 + SK-N-BE2 + OVCAR-8; conditions: read-out: apparent Kd, compound concentrations: 100 nM and 1000 nM (sheet 'Samples'), n = 1
SIK2 = tested on: SIK2; parameters: species or system human, MV4-11 + K-562 + COLO205 + SK-N-BE2 + OVCAR-8; conditions: read-out: apparent Kd, compound concentrations: 100 nM and 1000 nM (sheet 'Samples'), n = 1
PKN3 [1] = tested on: PKN3; parameters: species or system human, MV4-11 + K-562 + COLO205 + SK-N-BE2 + OVCAR-8; conditions: read-out: apparent Kd, compound concentrations: 100 nM and 1000 nM (sheet 'Samples'), n = 1;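 as to IC50: NanoBRET target engagement in HEK293T cells transiently expressing full-length PKN3 with C-terminal NanoLuc, displacement of fluorescent tracer K5 (500 nM), BRET read after 2 h equilibration at 37 °C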
PKN3 [2] = conditions: hek293t cells
CSNK2A2 = tested on: CSNK2A2; parameters: species or system human, MV4-11 + K-562 + COLO205 + SK-N-BE2 + OVCAR-8; conditions: read-out: apparent Kd; compound concentrations: 100 nM and 1000 nM (sheet 'Samples'), CATDS: 1.40967137709553E-2; n = 1
Q6ZSR9 = Q6ZSR9 (human, UniProt Q6ZSR9); parameters: species or system MV4-11 + K-562 + COLO205 + SK-N-BE2 + OVCAR-8; conditions: read-out: apparent Kd; compound concentrations: 100 nM and 1000 nM (sheet 'Samples'), CATDS: 1.64498976329738E-2; n = 1
Chain of Q6ZSR9 (Q6ZSR9 whole entry, looked up): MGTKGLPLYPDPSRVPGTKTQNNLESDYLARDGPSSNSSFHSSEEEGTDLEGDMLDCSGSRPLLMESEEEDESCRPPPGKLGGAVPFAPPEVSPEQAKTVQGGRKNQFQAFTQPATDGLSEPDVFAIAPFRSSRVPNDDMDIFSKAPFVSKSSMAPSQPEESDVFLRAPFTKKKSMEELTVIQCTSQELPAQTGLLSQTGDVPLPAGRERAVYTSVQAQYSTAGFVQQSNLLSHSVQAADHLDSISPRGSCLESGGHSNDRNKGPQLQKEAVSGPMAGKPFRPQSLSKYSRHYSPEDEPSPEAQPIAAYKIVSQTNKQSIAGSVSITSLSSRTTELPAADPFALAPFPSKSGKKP

`COc1cccc(NC(=O)NC2CCN(c3ccnc(Nc4cc(OC)c(OC)c(OC)c4)n3)C2)c1` (centres unmarked) [GSK1379763A] was tested, and the potency estimated from few doses (AAK1; CATDS: 1) was 1.85 µM.
`Cn1ncc2c(N)ncnc21` [SKF-18267] was tested, and the potency estimated from few doses (AAK1; CATDS: 4.0309487407882601E-3) was 1.31 µM, the potency estimated from few doses (BMP2K; CATDS: 3.9456431934801499E-3) was 1.38 µM and the potency estimated from few doses (CLK1) was 0.936 µM. It also gave a potency estimated from few doses (CLK4) of 1.37 µM, a potency estimated from few doses (CSNK2A1;CSNK2A3; CATDS: 3.9180257487408596E-3) of 1.41 µM and a potency estimated from few doses (FLT4; CATDS: 3.68265662419527E-3) of 1.67 µM. The potency estimated from few doses (GAK; CATDS: 4.6125077933925696E-3) was 0.961 µM, the potency estimated from few doses (GSK3A; CATDS: 6.4966954074714102E-3) was 0.507 µM and the potency estimated from few doses (GSK3B; CATDS: 6.1120630546354802E-3) was 0.562 µM. The potency estimated from few doses (MELK; CATDS: 3.6400689102280299E-3) was 1.72 µM, the potency estimated from few doses (NUAK1; CATDS: 3.5163912979630598E-3) was 1.91 µM and the potency estimated from few doses (PAK4; CATDS: 4.003241038036E-3) was 1.33 µM. The potency estimated from few doses (PKN1; CATDS: 4.0652178532190096E-3) was 1.28 µM, the potency estimated from few doses (PRKAG1; CATDS: 6.4543335305036397E-3) was 0.512 µM and the potency estimated from few doses (RET; CATDS: 4.7446456770992903E-3) was 0.906 µM. The potency estimated from few doses (SIK2; CATDS: 4.9685571215498103E-3) was 0.824 µM.
With `CCn1c(-c2nonc2N)nc2c(C#CCN)ncc(OCCCN)c21.O=C(O)C(F)(F)F` [GSK561866B] the potency estimated from few doses (PKN1; CATDS: 0.15879588217707499) was 0.0655 µM, the potency estimated from few doses (PKN3 [1]; CATDS: 0.49894757840635401) was 0.00521 µM and the IC50 (PKN3 [2]; read-out: Average, SD, n = 4) was 7.97 µM. The IC50 (PKN3 [2]; read-out: Rep 1) was 13 µM, the IC50 (PKN3 [2]; read-out: Rep 2) was 11.2 µM and the IC50 (PKN3 [2]; read-out: Rep 3) was 4.91 µM. It also gave an IC50 (PKN3 [2]; read-out: Rep 4) of 2.81 µM.
With `COc1cccc2c(-c3ccncc3)c(-c3ccc(F)cc3)nn12` [GW468513X] the potency estimated from few doses (GAK; CATDS: 4.7773336245273197E-2) was 0.615 µM, the potency estimated from few doses (PKN3 [1]; CATDS: 5.3563953975551901E-2) was 0.427 µM and the IC50 (PKN3 [2]; read-out: Average, SD, n = 3) was 0.91 µM. For the same compound, the IC50 (PKN3 [2]; read-out: Rep 1) was 2.1 µM, the IC50 (PKN3 [2]; read-out: Rep 2) was 0.552 µM and the IC50 (PKN3 [2]; read-out: Rep 4) was 0.0739 µM.
`O=C(O)C(F)(F)F.O=C(O)C(F)(F)F.O=c1[nH]ccc2nc(N[C@@H]3CCCNC3)nc(Nc3ccc(S(=O)(=O)N4CCOCC4)cc3)c12.O=c1[nH]ccc2nc(N[C@@H]3CCCNC3)nc(Nc3ccc(S(=O)(=O)N4CCOCC4)cc3)c12` [GSK2177277A] showed a potency estimated from few doses (AAK1; CATDS: 1.8142496176493599E-2) of 0.0641 µM, a potency estimated from few doses (BMP2K; CATDS: 3.1293832570600401E-2) of 0.0236 µM and a potency estimated from few doses (CSNK2A1;CSNK2A3; CATDS: 9.7881749935300605E-3) of 0.292 µM. The potency estimated from few doses (CSNK2A2) was 0.111 µM, the potency estimated from few doses (FLT4; CATDS: 8.0407033957096193E-3) was 0.563 µM and the potency estimated from few doses (GAK; CATDS: 7.9677595893025404E-3) was 0.583 µM. It also gave a potency estimated from few doses (GSK3A; CATDS: 2.6961640495366201E-2) of 0.0304 µM, a potency estimated from few doses (GSK3B; CATDS: 2.05762593754709E-2) of 0.0498 µM and a potency estimated from few doses (MELK; CATDS: 1.3446305906565099E-2) of 0.125 µM. It also gave a potency estimated from few doses (NUAK1; CATDS: 0.191214314920645) of 0.00202 µM, a potency estimated from few doses (PAK4; CATDS: 1.6910585220633E-2) of 0.0742 µM and a potency estimated from few doses (PKN1; CATDS: 1.2984656701456401E-2) of 0.136 µM. It also gave a potency estimated from few doses (PKN3 [1]; CATDS: 6.8634871166861197E-3) of 1.09 µM, a potency estimated from few doses (PRKAG1; CATDS: 1.7529215817932601E-2) of 0.0688 µM and a potency estimated from few doses (Q6ZSR9) of 0.0787 µM. It also gave a potency estimated from few doses (RET; CATDS: 2.8395704553292499E-2) of 0.0278 µM and a potency estimated from few doses (SIK2; CATDS: 1.8714442667333402E-2) of 0.0601 µM.
